Screens: PubChem, Buhrlage Lab, Dana-Farber Cancer Institute and Novartis Institutes for BioMedical Research (Cambridge, Mass)
Rows were chosen to be rich in hits. Some 6.8% of all compounds tested hit in one or more screens of this group.
USP10 inh – inhibitors of human USP10 deubiquitinase | purified USP10, Ub-rhodamine fluorescence, 60 min | 47,000 compounds, 1.1% hits | inhibition, % at 20 µM
OTUD3 inh – inhibitors of human OTUD3 deubiquitinase; inhibition, % at 25 µM; 47,000 compounds, 0.7% hits; purified OTUD3, Ub-rhodamine fluorescence, 2 h
Target sequence (Q5T2D3 whole entry, looked up): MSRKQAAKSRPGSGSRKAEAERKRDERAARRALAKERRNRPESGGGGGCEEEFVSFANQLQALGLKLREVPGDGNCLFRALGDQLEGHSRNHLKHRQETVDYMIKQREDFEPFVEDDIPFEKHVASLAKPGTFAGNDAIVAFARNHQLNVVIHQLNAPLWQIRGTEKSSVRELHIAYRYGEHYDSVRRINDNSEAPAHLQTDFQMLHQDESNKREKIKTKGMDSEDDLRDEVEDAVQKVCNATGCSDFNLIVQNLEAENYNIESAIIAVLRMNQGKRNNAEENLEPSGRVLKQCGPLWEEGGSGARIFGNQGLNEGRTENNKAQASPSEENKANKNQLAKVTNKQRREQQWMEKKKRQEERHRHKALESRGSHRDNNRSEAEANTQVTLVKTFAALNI
UCHL1 inh – inhibitors of human UCHL1 deubiquitinase. inhibition, % at 20 µM. AID 1645859, 2021. Ubiquitin carboxyl-terminal hydrolase isozyme L1 (Homo sapiens), P09936. 47,000 compounds, 0.2% hits. purified UCHL1, Ub-rhodamine cleavage fluorescence
USP7 block – inhibitors of human USP7 deubiquitinase | Ubiquitin carboxyl-terminal hydrolase 7 (Homo sapiens), Q93009 | purified USP7, Ub-rhodamine cleavage fluorescence | inhibition, % at 20 µM | 47,000 compounds, 0.3% hits | AID 1645854, 2021
USP8 inh – inhibitors of human USP8 deubiquitinase; Ubiquitin carboxyl-terminal hydrolase 8 (Homo sapiens), P40818; purified USP8, Ub-rhodamine cleavage fluorescence, 30 min; inhibition, % at 20 µM; 47,000 compounds, 4.2% hits
USP28 block – inhibitors of human USP28 deubiquitinase. inhibition, % at 25 µM. AID 1645857, 2021. 47,000 compounds, 3% hits. Ubiquitin carboxyl-terminal hydrolase 28 (Homo sapiens), Q96RU2. purified USP28, Ub-rhodamine cleavage fluorescence, 30 min
* = called active by the depositor; . = no result given. No stated cut-off is given here; in the data, active means inhibition above about 30%; inactive means the rest.

SMILES	USP10 inh	OTUD3 inh	UCHL1 inh	USP7 block	USP8 inh	USP28 block
COc1ccc(N2CCN(c3nccc4ccc(C(=O)Nc5ccc(OC)c(OC)c5)cc34)CC2)cc1	-1	2	5	10	-3	-11
COc1ccccc1CNc1nnc(-c2nc(C3CC3)no2)c2ccccc12	7	5	8	1	14	23
Cc1cc(C2CC(=O)Nc3c2c(C)nn3-c2nc3ccccc3[nH]2)c(C)s1 (centres undefined)	3	-11	-1	1	30*	-9
O=C(NC(Cc1ccccc1)C(=O)Nc1ccc(-n2cnnn2)cc1)c1ccccc1 (centres undefined)	1	-2	2	-6	1	-3
O=C(NC1CC1)C1(c2cccc(F)c2)CC1	1	3	-1	0	2	-3
O=C1NCc2ccccc2CC12CCCCN2Cc1ccnc2ccccc12 (centres undefined)	-10	-106	-91	-98	-11	-125
CC(=O)N1CC2(CCN(C(=O)C(C)(C)C)CC2)Nc2ccccc21	1	-6	0	0	32*	-15
Cc1ccc2cc(-c3noc(C)n3)c(NC(C)c3ccccn3)nc2c1 (centres undefined)	3	-14	3	1	4	-6
Cc1cccc(CO[C@H]2CN(C(=O)CN(C)C)[C@@H]3CCCO[C@H]23)n1	-1	0	-1	0	0	-6
Cc1nc2c(c(=O)n1CC(=O)Nc1ccccc1)CCN(Cc1ccccc1)C2	-2	-1	5	3	-35	2
COc1ccccc1CNC(=O)c1ccccc1OCc1ccccc1Cl	12	30*	6	-13	13	29
Cc1cc(C)c2nc(N3C(=O)c4oc5ccccc5c(=O)c4C3c3ccco3)sc2c1 (centres undefined)	-4	1	3	-1	13	4
O=C(Cn1cnc2cc3c(cc21)OCCCO3)NCCc1ccccc1	-2	-5	-9	-19	23	-5
C[C@@H](c1ccccc1)N1C(=O)N[C@@H](CCC(=O)Nc2ccc3c(c2)OCO3)C1=O	1	2	0	0	52*	0
CCC(C(=O)Nc1cccc(OC)c1)n1c(=O)[nH]c2ccccc2c1=O (centres undefined)	1	-1	0	0	5	-2
Cn1cc(CN[C@H]2[C@H](O)[C@H](O)C[C@@H]2c2ccc(C(F)(F)F)nc2)cn1	-3	7	3	-9	42*	18
O=C(Nc1cccc(S(=O)(=O)N2CCOCC2)c1)C1Cc2ccccc2CN1C(=O)c1ccco1 (centres undefined)	-6	-8	-3	-7	40*	-18
O=C(Cn1c(-c2ccccc2)ncc(C(=O)NC2CC2)c1=O)Nc1ccccc1	25	20	4	11	30*	27
COc1ccc(CSc2nnc(CNC(=O)c3ccccc3C)n2C(C)C)cc1	0	-2	-4	-6	3	.
COc1ccc(C(=O)NCc2nnc(SCC(=O)N3CCN(c4ccccc4)CC3)o2)cc1	-1	0	1	3	-10	5
COc1cc(OC)c(NC(=O)c2cc(-c3ccccn3)n[nH]2)cc1Cl	40*	5	6	22	89*	2
O=C(Nc1nc2c(s1)CCC2C(=O)NCc1ccncc1)c1ccccc1 (centres undefined)	-9	-17	-20	-21	-25	-16
COc1cc(NC(=O)c2cnc(N3CCCC3)nc2C)cc(OC)c1	1	0	0	0	-2	18
Cc1nc(Nc2ccc(Cl)cn2)sc1C(=O)NCc1ccccn1	2	0	1	8	50*	13
Cc1ccc(Cn2nc(C)cc2C(=O)Nc2cccc(C(F)(F)F)c2)cc1	11	17	11	-1	21	11
SMILES	USP10 inh	OTUD3 inh	UCHL1 inh	USP7 block	USP8 inh	USP28 block
O=C(Cn1c(=O)[nH]c2ccccc2c1=O)NCc1ccccc1Cl	14	9	6	16	55*	6
CCOc1ccc(C2/C(=C(\O)c3ccccc3)C(=O)C(=O)N2c2nc3ccc(F)cc3s2)cc1 (centres undefined)	24	0	21	72*	-28	13
Cc1ccc(C(=O)CCC(=O)OCC(=O)c2ccc3[nH]c(=O)[nH]c3c2)cc1	7	20	4	2	4	52*
Cc1c(O)c(O)c2c(c1O)COC2	-2	-16	0	-30	2	1
CCOC(=O)Nc1nc2c(s1)CN(C(=O)c1ccccc1F)CC2	-3	-8	-1	-2	-4	-12
O=C(CCc1nnc2n(Cc3ccc(Cl)cc3)c(=O)c3ccccc3n12)NCc1ccccn1	-5	-15	0	-57	-14	-1
Cc1cc(C(=O)NC2(O)C(=O)c3ccccc3C2=O)n(C)n1	38*	11	31*	-96	82*	23
Cc1cccc(OCC(O)CNc2nc(C)cc(C)n2)c1 (centres undefined)	1	-4	0	1	4	-5
Cc1[nH]n2c(=O)c(Cl)c(-c3ccccc3)nc2c1-c1ccccc1	33*	22	4	14	-219	14
O=C(Cc1n[nH]c(Cc2ccc(F)cc2)n1)NC1CCCCCC1	-2	1	0	-27	42*	4
O=C(NCc1ccccn1)c1nc(-c2cn(-c3ccc(Cl)cc3)nn2)no1	6	9	4	2	50*	12
O=S(=O)(Nc1ccccc1-c1ccccc1)c1ccccc1F	10	13	2	-4	17	15
O=C([C@@H]1CCCO1)N1CCn2c(Cn3cccn3)cnc2C1	2	-6	-1	1	-48	-17
COc1ccc(C(=O)C2CC(=O)Nc3c2c(C)nn3-c2ccc(Br)cc2)cc1 (centres undefined)	20	13	3	8	30*	10
CC(=O)Nc1ccc(C(=O)Nc2cnc(N3CCCCCC3)nc2)cc1	-11	-12	-13	-10	-20	-129
CCN(c1ccccc1)S(=O)(=O)c1nnc(NC(=O)COc2ccc(Cl)cc2)s1	0	-46	-4	7	39*	-75
Cc1ccc(S(=O)(=O)N[C@@H](C(=O)N2CCC(C(=O)N[C@H](Cc3ccccc3)C(=O)O)CC2)C(C)C)cc1	1	14	-1	-1	0	8
